In the supplement of paper PMC8728848:
The sample as a whole holds a higher share of the strongest signals than the screen did.

Key:
Assay in all cases: glycan array binding signal (z-score within array); higher = stronger binding
Conditions in all cases: glycan notation: IUPAC condensed, linker removed
[1] = molecular target: Fuc(a1-2)Gal(b1-3)GlcNAc(b1-3)[Fuc(a1-3)[Gal(b1-4)]GlcNAc(b1-6)]Gal(b1-4)Glc
Procedure, shortened: (§1)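 Glycan array data were curated from 3228 arrays in the Consortium for Functional Glycomics database and kept only where the protein sequence was available. Glycan names were converted to IUPAC-condensed notation, and columns mapping to the same glycan were averaged. The binding signal is a within-array Z-score, averaged across arrays of the same protein sequence at different concentrations or buffers and across linkers. Negative Z-scores can be read as non-binding.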

[2] = molecular target: Fuc(a1-2)Gal(b1-3)[Fuc(a1-4)]GlcNAc(b1-2)Man(a1-3)[Fuc(a1-2)Gal(b1-3)[Fuc(a1-4)]GlcNAc(b1-2)Man(a1-3)]Man(b1-4)GlcNAc(b1-4)GlcNAc
Procedure, shortened: as §1

[3] = molecular target: Fuc(a1-2)Gal(b1-4)GlcNAc(b1-2)Man(a1-3)[Fuc(a1-2)Gal(b1-4)GlcNAc(b1-2)Man(a1-6)]Man(b1-4)GlcNAc(b1-4)GlcNAc
Procedure, shortened: as §1

[4] = molecular target: Fuc(a1-2)Gal(b1-4)GlcNAc(b1-2)Man(a1-3)[Fuc(a1-2)Gal(b1-4)GlcNAc(b1-2)Man(a1-6)]Man(b1-4)GlcNAc(b1-4)[Fuc(a1-6)]GlcNAc
Procedure, shortened: as §1

[5] = molecular target: Fuc(a1-2)Gal(b1-4)GlcNAc(b1-3)[Fuc(a1-3)[Gal(b1-4)]GlcNAc(b1-6)]Gal(b1-4)Glc
Procedure, shortened: as §1

[6] = molecular target: Fuc(a1-2)Gal(b1-4)GlcNAc(b1-6)GalNAc
Procedure, shortened: as §1

[7] = molecular target: Fuc(a1-2)Gal6S(b1-3)GlcNAc6S
Procedure, shortened: as §1

[8] = molecular target: Fuc(a1-2)Gal6S(b1-4)GlcNAc
Procedure, shortened: as §1

[9] = molecular target: Fuc(a1-2)[Gal(a1-3)]Gal(b1-3)GlcNAc(b1-6)GalNAc
Procedure, shortened: as §1

[10] = molecular target: Fuc(a1-2)[Gal(a1-3)]Gal(b1-4)GlcNAc(b1-2)Man(a1-3)[Fuc(a1-2)[Gal(a1-3)]Gal(b1-4)GlcNAc(b1-2)Man(a1-6)]Man(b1-4)GlcNAc(b1-4)GlcNAc
Procedure, shortened: as §1

[11] = molecular target: Fuc(a1-2)[GalNAc(a1-3)]Gal(b1-4)GlcNAc(b1-3)[Fuc(a1-2)[GalNAc(a1-3)]Gal(b1-4)GlcNAc(b1-6)]GalNAc
Procedure, shortened: as §1

[12] = molecular target: Fuc(a1-3)[Gal(b1-4)]GlcNAc(b1-3)GalNAc
Procedure, shortened: as §1

[13] = molecular target: Gal(b1-3)GlcNAc(b1-3)Gal(b1-4)GlcNAc(b1-3)Gal(b1-4)GlcNAc(b1-2)[Gal(b1-3)GlcNAc(b1-3)Gal(b1-4)GlcNAc(b1-3)Gal(b1-4)GlcNAc(b1-6)]Man(a1-6)[Gal(b1-3)GlcNAc(b1-3)Gal(b1-4)GlcNAc(b1-3)Gal(b1-4)GlcNAc(b1-2)Man(a1-3)]Man(b1-4)GlcNAc(b1-4)[Fuc(a1-6)]GlcNAc
Procedure, shortened: as §1

[14] = molecular target: Gal(b1-3)GlcNAc(b1-3)Gal(b1-4)GlcNAc(b1-6)[Gal(b1-3)GlcNAc(b1-3)]Gal(b1-4)Glc
Procedure, shortened: as §1

[15] = molecular target: Gal(b1-3)GlcNAc(b1-6)GalNAc
Procedure, shortened: as §1

[16] = molecular target: Gal(b1-3)[Fuc(a1-4)]GlcNAc(b1-2)Man(a1-3)[Gal(b1-3)[Fuc(a1-4)]GlcNAc(b1-2)Man(a1-6)]Man(b1-4)GlcNAc(b1-4)GlcNAc
Procedure, shortened: as §1

[17] = molecular target: Gal(b1-4)GlcNAc(b1-2)[Gal(b1-4)GlcNAc(b1-6)]Man(a1-6)[GlcNAc(b1-4)][Gal(b1-4)GlcNAc(b1-2)[Gal(b1-4)GlcNAc(b1-4)]Man(a1-3)]Man(b1-4)GlcNAc(b1-4)[Fuc(a1-6)]GlcNAc
Procedure, shortened: as §1

[18] = molecular target: Gal(b1-4)GlcNAc(b1-3)Gal(b1-4)GlcNAc(b1-3)Gal(b1-4)GlcNAc(b1-3)Gal(b1-4)GlcNAc(b1-2)[Gal(b1-4)GlcNAc(b1-3)Gal(b1-4)GlcNAc(b1-3)Gal(b1-4)GlcNAc(b1-3)Gal(b1-4)GlcNAc(b1-6)]Man(a1-6)[Gal(b1-4)GlcNAc(b1-3)Gal(b1-4)GlcNAc(b1-3)Gal(b1-4)GlcNAc(b1-3)Gal(b1-4)GlcNAc(b1-2)Man(a1-3)]Man(b1-4)GlcNAc(b1-4)[Fuc(a1-6)]GlcNAc
Procedure, shortened: as §1

[19] = molecular target: Gal(b1-4)GlcNAc(b1-3)Gal(b1-4)[Fuc(a1-3)GlcNAc(b1-6)]Gal(b1-4)Glc
Procedure, shortened: as §1

[20] = molecular target: Gal(b1-4)GlcNAc(b1-6)Gal(b1-4)GlcNAc(b1-6)GalNAc
Procedure, shortened: as §1

[21] = molecular target: Gal3S(b1-4)[Fuc(a1-3)]Glc6S
Procedure, shortened: as §1

[22] = molecular target: Gal3S(b1-4)[Fuc(a1-3)]GlcNAc
Procedure, shortened: as §1

GalNAc(b1-4)GlcNAc = molecular target: GalNAc(b1-4)GlcNAc
Procedure, shortened: as §1

GalNAc4S6S(b1-4)GlcNAc = molecular target: GalNAc4S6S(b1-4)GlcNAc
Procedure, shortened: as §1

Glc(a1-4)Glc = molecular target: Glc(a1-4)Glc
Procedure, shortened: as §1

Glc(a1-6)Glc(a1-6)Glc = molecular target: Glc(a1-6)Glc(a1-6)Glc
Procedure, shortened: as §1

Glc(b1-4)Glc = molecular target: Glc(b1-4)Glc
Procedure, shortened: as §1

[23] = molecular target: GlcNAc(a1-3)Gal(b1-4)GlcNAc
Procedure, shortened: as §1

[24] = molecular target: GlcNAc(a1-4)Gal(b1-4)GlcNAc(b1-3)Gal(b1-4)[Fuc(a1-3)]GlcNAc(b1-3)Gal(b1-4)[Fuc(a1-3)]GlcNAc
Procedure, shortened: as §1

[25] = molecular target: GlcNAc(a1-6)Gal(b1-4)GlcNAc
Procedure, shortened: as §1

[26] = molecular target: Neu5Ac(a2-3)Gal6S(b1-4)[Fuc(a1-3)]GlcNAc
Procedure, shortened: as §1

[27] = molecular target: Neu5Ac(a2-6)Gal(b1-4)GlcNAc(b1-2)Man(a1-3)[Neu5Ac(a2-6)Gal(b1-4)GlcNAc(b1-2)Man(a1-6)]Man(b1-4)GlcNAc(b1-4)GlcNAc
Procedure, shortened: as §1

[28] = molecular target: Neu5Ac(a2-6)Gal(b1-4)GlcNAc(b1-2)Man(a1-6)Man(b1-4)GlcNAc(b1-4)GlcNAc
Procedure, shortened: as §1

[29] = molecular target: Neu5Ac(a2-6)GlcNAc(b1-4)GlcNAc
Procedure, shortened: as §1

[30] = molecular target: Neu5Ac(a2-6)GlcNAc(b1-4)GlcNAc(b1-4)GlcNAc
Procedure, shortened: as §1

[31] = molecular target: Neu5Ac9Ac(a2-3)Gal(b1-4)GlcNAc
Procedure, shortened: as §1

B1: GST Gap3 (Streptococcus parasanguinis) (protein)
chain: MTKQLISEIYWNEIRKGENYLYGSQIKFQEDLVNFYNPQLASGKPIVTFKSRTNYQGDRHSPDLPILIQGNRYLLEYQIDAVPANSFFLQLDFFNRQAEQIESIVLRNSGESFIFPKDTFTYTLTLMSAGCQSVTYQKFMIYDINDEEKKNHIVENRYLRELLPKDLDLVKNLIEYI
With B1 the “glycan array binding signal (z-score)” value [1] was -0.027, the “glycan array binding signal (z-score)” value [2] was 2.3 and the “glycan array binding signal (z-score)” value [3] was 3.16. The “glycan array binding signal (z-score)” value [4] was -0.105, the “glycan array binding signal (z-score)” value [5] was -0.573 and the “glycan array binding signal (z-score)” value [6] was -0.108. For the same binder, the “glycan array binding signal (z-score)” value [7] was 2.06, the “glycan array binding signal (z-score)” value [8] was -0.073 and the “glycan array binding signal (z-score)” value [9] was -0.112. For the same binder, the “glycan array binding signal (z-score)” value [10] was 0.383, the “glycan array binding signal (z-score)” value [11] was -0.377 and the “glycan array binding signal (z-score)” value [12] was 0.287. For the same binder, the “glycan array binding signal (z-score)” value [13] was 4.03, the “glycan array binding signal (z-score)” value [14] was 0.052 and the “glycan array binding signal (z-score)” value [15] was 0.002. The “glycan array binding signal (z-score)” value [16] was 3.61, the “glycan array binding signal (z-score)” value [17] was 0.228 and the “glycan array binding signal (z-score)” value [18] was 2.32. For the same binder, the “glycan array binding signal (z-score)” value [19] was -0.093, the “glycan array binding signal (z-score)” value [20] was -0.125 and the “glycan array binding signal (z-score)” value [21] was 1.61. For the same binder, the “glycan array binding signal (z-score)” value [22] was -0.723, the “glycan array binding signal (z-score)” value (GalNAc(b1-4)GlcNAc) was 0.123 and the “glycan array binding signal (z-score)” value (GalNAc4S6S(b1-4)GlcNAc) was -0.267. The “glycan array binding signal (z-score)” value (Glc(a1-4)Glc) was 3.14, the “glycan array binding signal (z-score)” value (Glc(a1-6)Glc(a1-6)Glc) was 0.005 and the “glycan array binding signal (z-score)” value (Glc(b1-4)Glc) was -0.381. For the same binder, the “glycan array binding signal (z-score)” value [23] was -0.406, the “glycan array binding signal (z-score)” value [24] was 2.24 and the “glycan array binding signal (z-score)” value [25] was 0.544.

B2: NanI (Corynebacterium diphtheriae), C6JSW7 (protein)
chain: MTNTLESNPMTTTTGALTITFATTCDGPLAHIPHHLDLNIIHGRIQGTTAHRRIDAEDPDGLDDGLPHHLCLSVDTTGTHLFIDGYEAFSTTQTEWFDTSELTLNPHGDLTIIDHQILNHAPTPRQARNLAPAAEPLVWFAGSHLSTRDTQRISHLTHGSLRLLMKTRGTGQGGVAFQAHTINGDLTLEIIDGTLIFSVRCHDEDYVRITAPGRWDDGQIYDVVIVCGRGATDIYVDGQQLIHSPGAAFFNDLSGELSVHIGTAASGVRLFGEVQSGMIYPHVFNHHQVQRLATVEPIATQALFDCLLDGAQSYRIPSLITTDSGVIIAGADKRVSIANDAPNDIDFVLRRSVDGGRTWQPPRTILQLPDTACVTDSVLLQDHTTGRIFAFLDQFPAGIGQPNAAFGTGFDADGNRIGHFADGSTCTMPREVDQLEASFFSDPHTAPPGIVFQHPSCHLWMLTSDDDGLTWSTPRDLTPDVKEEWMRFCGTSPGNGIQLQRDTHAGRLLIPMYYTKGDQFFAAALYSDDHGDTWHRGESPDLEMYESTLVEASDGSVLLWARNQHPSGAVAHARSTDGGHSWSQVTFNPNVPEIFSQPNALRVTNPDGIIFANASQLLPFRGRGVLRMSTNDGASWQHNRVFNPRHYVYQCMTQLPDGSIGLLWEREMQGLFFSIIPMTWIMQGYAL
With B2 the “glycan array binding signal (z-score)” value [26] was -0.34, the “glycan array binding signal (z-score)” value [27] was 0.411 and the “glycan array binding signal (z-score)” value [28] was -0.415. The “glycan array binding signal (z-score)” value [29] was 0.019, the “glycan array binding signal (z-score)” value [30] was -0.157 and the “glycan array binding signal (z-score)” value [31] was -0.533.
